From PubChem
Lassa entry: Lassa virus entry inhibition; Lassa virus pseudotyped entry inhibition, cell-based qHTS; Potency, µM (doses to about 49.2 µM), actives largely listed as inhibitors; actives 4.1% (n = 18,000); AID 720533
MARV entry inh: inhibitors of Marburg virus binding or entry into cells; actives 6.5% (n = 18,000); AID 720532; Marburg virus pseudotype entry/binding inhibition, cell-based; Potency, µM (top dose mostly 49.2 µM), actives largely listed as inhibitors
Of the large screens only hits and unclear results are named; the others gave an inactive call; ! = repeats disagree. This is a sample that favours compounds with a hit; in the whole collection about 7.1% have one here. The call rests on the fitted dose curve; tested in HEK293 cells.

CN(C)c1ccc(-c2nc(NC3CCNCC3)c3ccccc3n2)cc1	MARV entry inh 14µM
CCCCCC(=O)N1C[C@@H](n2cc(C3CC3)nn2)[C@H](O)C[C@H]1c1ccccc1	none
CCN1C(=NCc2ccccc2)N[C@@H](CCc2ccccc2)[C@H](C(=O)OC)[C@H]1C	none
COc1ccc([C@@H]2Sc3ccccc3N(CCN(C)C)C(=O)[C@@H]2OC(C)=O)cc1	Lassa entry 4.5µM, MARV entry inh 28µM
CC1(C)CN(CCc2ccccc2)C(=O)[C@@H]1CC(=O)Nc1ccc(Br)cc1	none
OCCOCCN1CCN([C@@H](c2ccccc2)c2ccc(Cl)cc2)CC1	MARV entry inh inconclusive
CN1C2CCC1CC(OC(=O)C(O)c1ccccc1)C2 (stereo unspecified)	none
C[C@@H]1C[C@H](C)C[C@H](C)[C@@H](O)CC(=O)O[C@H]([C@H]2CCC[C@H]2C(=O)O)C/C=C/C=C(/C#N)[C@H](O)[C@@H](C)C1	Lassa entry inconclusive, MARV entry inh 10µM
CN1CCN(Cc2ccc(-c3cc4ncnc(Nc5ccc(OCc6cccc(F)c6)c(Cl)c5)c4s3)o2)CC1	Lassa entry inconclusive, MARV entry inh 10µM
Cc1scc2c1N(C(=O)CN1CCN(C)CC1)c1ccccc1NC2=O	none
CN1[C@@H](c2ccccc2)COc2c(Cl)cccc2S1(=O)=O	none
O=C1N=c2ccc(N=Cc3c(O)[nH]c4ccccc34)cc2=N1	none
CC(C(=O)OC1CC2CCC(C1)N2C)c1ccc(Br)cc1 (stereo unspecified)	MARV entry inh 28µM
COC(=O)CC1C2(C)CC34OC5(C)O[C@@]6(C7/C(=C(/O)C(C)C)C(=O)OC(c8ccoc8)[C@]7(C)C(OC(C)=O)C(OC(C)=O)[C@]6(O5)[C@@]13C)C(OC(C)=O)[C@]4(O)C2OC(=O)C(C)C (stereo partly specified)	MARV entry inh inconclusive
COc1cc(N2CCN(C(C)C)CC2)ccc1Nc1nc(Nc2ccc(F)cc2C(N)=O)c2cc[nH]c2n1	Lassa entry inconclusive, MARV entry inh 14µM
COc1ccc(C=C2c3ccccc3C(=O)c3ccccc32)cc1O	Lassa entry inconclusive, MARV entry inh 1µM
c1ccc(Cc2nc3ccc(Nc4ncnc5ccccc45)cc3[nH]2)cc1	none
C=C[C@@]1(C)CC[C@H](O)[C@H]2C(=O)CCC[C@H]21	none
C[C@@H]1CC2=CCCC2[C@]2(O1)C(=O)N(Cc1ccc(F)cc1)c1cccc(Br)c12 (stereo partly specified)	none
CC(C)C[C@H](NC(=O)[C@@H](O)[C@H](N)Cc1ccccc1)C(=O)O	Lassa entry inconclusive
CCOC(=O)C1=C(C)NC(C)=C(C(=O)OC)C1c1cccc(Cl)c1Cl (stereo unspecified)	none
COc1cc(Nc2nccc(Nc3ccc4c(C)[nH]nc4c3)n2)cc(OC)c1OC	Lassa entry inconclusive, MARV entry inh 10µM
CC(C)[C@@H](CO[Si](C)(C)C(C)(C)C)N1CC=CS1(=O)=O	none
Cc1ccc([S+](=O)([O-])N[C@@H]2COC(=O)CC=C[C@H](C)COC(=O)N[C@@H](C)C(=O)CC=C[C@H]2C)cc1	none
CN1CCN(C2Cc3ccccc3Sc3ccc(Cl)cc32)CC1 (stereo unspecified)	Lassa entry inconclusive, MARV entry inh 13µM
O=S(=O)(NCCNC/C=C/c1ccc(Br)cc1)c1cccc2cnccc12	MARV entry inh 12.6µM
CC(CN(C)C)CN1c2ccccc2Sc2ccc(C(F)(F)F)cc21 (stereo unspecified)	Lassa entry 32µM, MARV entry inh 10µM
CCCCCCCCCCCCCC[N+](C)(C)Cc1ccccc1	Lassa entry 28µM, MARV entry inh inconclusive
CCCCCCCCCCCCC(=O)N1CCCC[C@H]1CNC(=O)[C@@H](N)CCCCN	MARV entry inh 28µM
COc1cc2c(c(OC)c1)[C@H](C=Cc1ccccc1)[C@@H]([C@H](O)CO)OC2	none
COc1cc(/C=C/C(=O)O)ccc1O	none
CCC1OC(=O)C(C)[C@@H](O[C@H]2C[C@@](C)(OC)C(O)C(C)O2)C(C)[C@@H](O[C@@H]2OC(C)CC(N(C)C)C2O)[C@@](C)(O)CC(C)C2NC(COCCOC)O[C@H](C2C)[C@@]1(C)O (stereo partly specified)	none
CC(CCN1CCCCc2nc(C)c(C)cc21)=NOC[C@@H](O)[C@H]1O[C@@H]2OC(C)(C)O[C@H]2[C@@H]1O	none (no result: Lassa entry)
CN(C)CCc1c[nH]c2ccc(O)cc12	none
COc1cc(=O)n2c(c1C(=O)NC(C)c1ccco1)CCN(Cc1cc(C)ccc1C)CC2 (stereo unspecified)	MARV entry inh inconclusive
CC1=C(C(=O)OC(C)C)C(c2cccc([N+](=O)[O-])c2)C(C(=O)OC2CN(C(c3ccccc3)c3ccccc3)C2)=C(N)N1 (stereo unspecified)	none
O[C@H]1C[C@H](c2ccc(Cl)cc2)N(CC2CCCCC2)C[C@H]1n1cc(-c2ccc(F)cc2)nn1	none
NCCc1ccccn1	none
O=C(O)CCc1nc2ccccc2[nH]1	none
CCCCCC(=O)N1C[C@H](O)[C@@H](n2cc(-c3ccc(F)cc3)nn2)C[C@H]1c1ccc(C)cc1	MARV entry inh inconclusive
CC(CCC(=O)OC[C@H]1O[C@H](C#Cc2ccccc2)C=C[C@H]1Oc1ccc(C)cc1)=NOC[C@@H](O)[C@H]1O[C@@H]2OC(C)(C)O[C@H]2[C@@H]1O	none (no result: Lassa entry)
Clc1ccc(COC(Cn2ccnc2)c2ccc(Cl)cc2Cl)cc1 (stereo unspecified)	Lassa entry 35µM!, MARV entry inh inconclusive
O=P(O)(O)O	Lassa entry 35µM, MARV entry inh 6.3µM
C=C(C[C@]1(C(=O)OC)C[C@]2(CC=C(C)C)C(=O)C(C(=O)CC(C)C)=C(O)[C@@](CC=C(C)C)(C1)C2=O)C(=O)OC	none (no result: Lassa entry)
O=C(O)Cc1ccccc1Oc1ccc(Cl)cc1Cl	none
COc1cccc([C@@H]2Oc3ccc(OC)cc3C(=O)[C@@H]2O)c1	none
O=C(c1ccc(C(F)(F)F)cc1)N1CCC(=O)N([C@H](COCc2ccc(Cl)cc2)Cc2ccccc2)CC1	Lassa entry 28µM, MARV entry inh inconclusive
COc1cc(O)cc(/C=C/c2ccccc2)c1	none
S=C=Nc1cccc(C2(N3CCCCC3)CCCCC2)c1	Lassa entry 14µM, MARV entry inh inconclusive
CC[C@H](C)[C@H](NC(=O)[C@H](Cc1ccc(O)cc1)NC(=O)[C@@H]1CCCN1C(=O)[C@@H](NC(=O)[C@@H](N)CCCCN)[C@@H](C)CC)C(=O)N[C@@H](CC(C)C)C(=O)O	none
COc1cccc([C@H]2Oc3ccc(OC)cc3C(=NO[C@@H](C)c3cn([C@H](CO)Cc4ccccc4)nn3)[C@H]2O)c1	none
CCOC(=O)[C@@H]1CSCCS(=O)(=O)N1C(=O)[C@@H](NC(=O)OC(C)(C)C)[C@@H](C)CC	none
O=C(Nc1ccccc1)c1cc([N+](=O)[O-])ccc1Cl	MARV entry inh inconclusive
CCCCCc1cc(O)c2c(c1)OC(C)(C)c1ccc(C)cc1-2	Lassa entry 32µM, MARV entry inh inconclusive
COC(=O)C1=C(C)NC(C)=C(C(=O)OC(C)(C)CN(C)CCC(c2ccccc2)c2ccccc2)C1c1cccc([N+](=O)[O-])c1 (stereo unspecified)	Lassa entry 13µM, MARV entry inh inconclusive
Cc1[nH]cnc1C[C@H]1CCc2c(C)c3ccccc3n2C1=O	MARV entry inh inconclusive
O[N+]1=CC=CCC1=S.On1ccccc1=S.[Zn]	Lassa entry 3.5µM, MARV entry inh 4.5µM
